TDP1 cell noCPT: qHTS for Inhibitors of human tyrosyl-DNA phosphodiesterase 1 (TDP1): qHTS in cells in absence of CPT | 420,000 tested, 15% active | DT40 Tdp1-/- hTDP1 cells, no CPT, ATP luminescence, 48 h | Potency, µM (titrated, usually from 46.2 µM), usual class: inhibitors | AID 686978, 2013; further: nearly all actives have a fitted effect of over 55% in size
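Chicken DT40 Tdp1-/- cells stably complemented with human TDP1 were seeded at 400 cells/well with DMSO in place of 20 nM camptothecin. After compound pinning, cells grew at least 48 hr at 37 °C; viability read by CellTiter-Glo luminescence.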
D3 ag: activates the human D3 dopamine receptor. D3R DiscoveRx beta-arrestin cells, luminescence, 90 min. 410,000 tested, 0.58% active. P35462. max activation, %; in the data active means max activation above about 30%
Target sequence (P35462 whole entry, looked up): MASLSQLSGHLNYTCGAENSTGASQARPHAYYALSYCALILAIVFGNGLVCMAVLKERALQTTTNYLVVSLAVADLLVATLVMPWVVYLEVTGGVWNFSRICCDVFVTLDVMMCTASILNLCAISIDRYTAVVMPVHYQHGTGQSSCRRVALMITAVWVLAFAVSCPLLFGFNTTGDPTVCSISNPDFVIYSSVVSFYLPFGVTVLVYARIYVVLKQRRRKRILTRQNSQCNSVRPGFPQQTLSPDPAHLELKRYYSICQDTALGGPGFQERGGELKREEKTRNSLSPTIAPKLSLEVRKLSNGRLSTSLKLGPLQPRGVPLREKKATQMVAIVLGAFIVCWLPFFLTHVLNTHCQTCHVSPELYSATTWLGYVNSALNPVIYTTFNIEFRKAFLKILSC
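Agonist-mode cell screen: cells plated at 1500/well and incubated overnight at 37 °C, then exposed to library compounds for 90 min at 37 °C. Detection reagent was added for 30–60 min at room temperature, and luminescence was read.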
IL-1B inflam inh: inhibitors of inflammasome signaling (IL-1 beta secretion) | THP-1 LPS/ATP IL-1B secretion, AlphaLISA, 16 h; stronger effect = lower value | activity change, % at 57.5 µM | 360,000 tested, 4.7% active | AID 743279; in the data active means activity change below about -50%; inconclusive means mostly about -30% to -49%
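Secreted IL-1B measured by AlphaLISA bead assay after 16 h compound exposure of THP-1 cells; compounds (final up to 57.5 uM) added 1 h before LPS (250 ng/mL) and ATP (1.25 mM) stimulation; lower signal means less secretion.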
D3 antag: D3 dopamine receptor (human) antagonism. P35462. D3R cells, DiscoveRx beta-arrestin luminescence, antagonist mode; stronger effect = lower value. max response, negative = inhibition, %. 360,000 tested, 2.5% active. AID 652054; in the data active means max response below about -50%; inconclusive means no clear call, values can overlap the other calls
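Cells plated overnight at 1500 cells/well, then exposed to library compounds with dopamine controls for 90 minutes at 37 degrees C. DiscoveRx reagent added for 30–60 minutes at room temperature; luminescence read, quantitative HTS format.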
ClpP mod: qHTS Assay for Activators of ClpP; ATP-dependent Clp protease proteolytic subunit (Bacillus subtilis (strain 168)), P80244; purified B. subtilis ClpP, FRET peptide cleavage, 20 min; Potency, µM (doses to about 57.5 µM); 340,000 tested, 1.9% active; active means well fitted falling curve with a large enough effect; inconclusive means small, poorly fitted or top-dose-only effect; inactive means no such curve, though single readings can be large or run the other way; further: the source files actives as falling curves though it sought activators and does not explain the sign; nearly all actives have a fitted effect of over 65% in size
Target sequence (P80244 whole entry, looked up): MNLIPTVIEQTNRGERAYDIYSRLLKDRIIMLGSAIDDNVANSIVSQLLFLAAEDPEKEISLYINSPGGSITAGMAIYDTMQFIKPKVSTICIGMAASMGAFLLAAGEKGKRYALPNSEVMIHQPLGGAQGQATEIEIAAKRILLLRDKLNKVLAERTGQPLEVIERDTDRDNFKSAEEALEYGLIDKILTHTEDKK
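FRET quenching reversal measured ClpP activation: 10 microg/mL B. subtilis ClpP at pH 8 with the FRET-FV decapeptide, read at 430 nm after 320 nm excitation. The 20-min minus 0-min signal was scaled between DMSO/no-enzyme wells and ADEP (5.8 microM final).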
TDP1 cell CPT: DT40-hTDP1 cell growth loss with CPT; chicken DT40 Tdp1-/-;hTDP1 cells + 20 nM CPT, ATP luminescence, 48 h; Potency, µM (highest dose often 46.2 µM), usual class: inhibitors; 420,000 tested, 12% active; AID 686979; further: nearly all actives have a fitted effect of over 55% in size
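Chicken DT40 Tdp1-/- cells complemented with human TDP1, 400 cells/well, exposed to compounds plus 20 nM camptothecin for at least 48 h at 37 C; viability read as ATP content by CellTiter-Glo luminescence.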
Numbers stand for hits; i = inactive; ? = inconclusive; nt = not tested or not shown. A selection: hits, their analogues and other compounds. The true share with any hit is near 21%. Unless noted, the call rests on the fitted dose curve; in most records, active means well fitted inhibition curve with a large enough effect; inconclusive means small, poorly fitted or top-dose-only effect; inactive means flat fitted curve, though single readings scatter.

SMILES	TDP1 cell noCPT	D3 ag	IL-1B inflam inh	D3 antag	ClpP mod	TDP1 cell CPT
COc1cc(/C=C/c2ccc3cccc(O)c3n2)cc(Cl)c1OC	4.11µM	i	-93.3	-51.6	nt	4.11µM
Cc1ccc(C(=O)N/C(=C\c2cccs2)C(=O)NCCCN2CCOCC2)cc1	i	i	i	?	nt	i
O=C(CCCN1CCC(O)(c2cccc(C(F)(F)F)c2)CC1)c1ccc(F)cc1	?	i	-54	-61	i	?
O=C(Cn1cc2c(n1)CCCC2)NCCCN1CCN(Cc2ccccc2)CC1	i	i	i	i	i	i
CCCOc1ccc(F)cc1-c1cc(C(=O)Nc2ccc(OC)c(OC)c2)[nH]n1	?	i	-68	i	i	21µM
COc1ccccc1N1CCN(C(=O)C2CCN(S(=O)(=O)c3ccc4c(c3)CC(C)N4C(=O)C3CC3)CC2)CC1 (configuration not stated)	?	i	-53	i	i	?
COC(=O)CC1Oc2ccc(C)cc2-n2cc(-c3ccc(C)cc3)nc21 (configuration not stated)	13µM	i	nt	nt	i	16µM
CC1(C)C(=O)OC(c2c(F)c(F)c(F)c(F)c2F)C2(CCCCC2)C1=O (configuration not stated)	?	i	i	i	28µM	i
CC(C)[C@H](NC(N)=O)C(=O)Nc1ccc(Oc2ccccc2)cc1	i	i	nt	i	nt	i
CC(C(=O)NC1CCCc2ccccc21)N1C(=O)C2CCCCC2C1=O (configuration not stated)	i	i	i	i	i	i
Cc1ccccc1N1CCN(C2CCCN(C(=O)c3csc(C(C)C)n3)C2)CC1 (configuration not stated)	?	i	i	i	i	?
COc1ccc(OC)c(C2=NS(=O)(=O)N(C)C(C(=O)Nc3cccc(C(C)=O)c3)=C2)c1	?	i	i	i	i	21µM
N#Cc1ccc(Oc2ccc(-c3nc4ccccc4nc3-c3ccccc3)cc2)cc1C#N	18.4µM	i	i	i	?	9.2µM
COc1ccc(C2CC(c3ccc4ccccc4c3)=NN2C(=O)COC(=O)C2CCC(=O)N2)cc1 (configuration not stated)	?	i	-69.5	i	i	16.4µM
CCNc1ncc2nc(-c3cn(C)c4ccccc34)c(=O)n(CCC#N)c2n1	i	nt	nt	nt	nt	i
Cc1cccc(NC(=O)CCC2CCN(C(=O)C3CC=CCC3)CC2)c1 (configuration not stated)	12µM	i	i	i	i	12µM
CN(C)CCNC(=O)c1cccc2[nH]c(-c3ccncc3)nc12	13µM	i	-82	i	?	13µM
O=Cc1ccc2noc(-c3ccc(Cl)cc3)c2c1	16µM	i	i	i	i	?
N#C/C(=C\C=C\c1ccccc1)c1nc(-c2ccc(Cl)cc2)cs1	?	i	i	i	i	i
O=C(c1ccco1)N1CCN(C(=O)c2cc(-c3ccccc3)nc3ccccc23)CC1	?	i	i	i	i	?
COc1ccc(-c2oc3c(c2C#CC(C)(C)O)C(OC)CCC3)cc1 (configuration not stated)	16µM	i	-59	i	i	?
COc1ccccc1/C=N/NC(=O)c1ccccc1Cl	i	i	-67.2	i	nt	i
C/C(=N\Nc1cccc([N+](=O)[O-])c1)c1ccccc1O	?	i	i	i	nt	?
COCCn1ccc2c(OCC(=O)Nc3cccc(OC)c3)cccc2c1=O	14.6µM	i	nt	nt	?	?
Cn1c2ccccc2c2cnn(CC(=O)N3CCCCC3)c(=O)c21	i	i	i	i	i	i
SMILES	TDP1 cell noCPT	D3 ag	IL-1B inflam inh	D3 antag	ClpP mod	TDP1 cell CPT
CCN(CC(=O)NCc1cccs1)C(=O)c1cccc(S(=O)(=O)Nc2ccccc2Cl)c1	i	i	i	i	35µM	i
COc1ccc(Cl)cc1NC(=O)CN(C)C(=O)CN1C(=O)NC(C)(c2ccc3ccccc3c2)C1=O (configuration not stated)	14.6µM	i	-52.9	i	i	?
Cc1nc2c(C(=O)NCc3ccccc3Cl)cnn2c(C)c1Cc1c(F)cccc1Cl	8.2µM	i	nt	nt	i	8.2µM
CCOC(=O)C1=CN(Cc2ccco2)S(=O)(=O)N(CC)C1c1ccccc1 (configuration not stated)	i	i	i	i	i	?
OCCNC(=S)Nc1cccc(Cl)c1Cl	i	i	nt	i	nt	i
CCCCn1c(=NC(=O)c2ccco2)c(C(=O)OCC)cc2c(=O)n3ccccc3nc21	23µM	i	i	i	i	?
O=C(CCn1c(=O)c2cccn2c2cccnc21)NCc1cccc(Br)c1	?	i	nt	nt	i	?
O=C(CN1CCN(c2ccc(Cl)cc2[N+](=O)[O-])CC1)N1CCOCC1	i	i	nt	i	nt	i
CC(Oc1ccccc1)C(=O)NC1C(=O)N2C(C(=O)O)C(C)(C)S[C@@H]12 (some centres not stated)	i	nt	nt	nt	nt	i
CCCc1nc(SCC(=O)N2CCC(Cc3ccccc3)CC2)c2c(=O)n(C)c(=O)n(C)c2n1	16µM	i	i	i	i	21µM
O=C1COc2ccc(C(=O)CSc3nnc(-c4cccs4)n3Cc3ccccc3)cc2N1	?	i	i	i	i	?
CNC(=O)C(=O)Nc1ccc2c(c1)N(S(=O)(=O)c1cccs1)CCC2	?	i	i	i	i	?
Cc1ccc(-c2nc3cc(NC(=O)c4cc(Br)ccc4Cl)ccc3o2)cc1	4.61µM	i	nt	nt	?	5.8µM
Cc1cc(=O)n(Cc2ccccc2)c2ccccc12	?	i	i	i	i	?
N#CC1=C(N)CCC1	i	nt	nt	nt	i	i
Cc1c(C)n(Cc2ccccc2)c2ccc(C(=O)NCCN3CCOCC3)cc12	i	i	i	i	i	?
CCc1nnc(NS(=O)(=O)c2ccc(N=Cc3c(C)[nH]n(-c4ccc(C)c(C)c4)c3=O)cc2)s1	8.2µM	i	i	i	i	2.1µM
CCOC(=O)C1CCN(C(=O)Cn2nc(CC)n3c(cc4sccc43)c2=O)CC1	18µM	i	nt	nt	i	?
O=C(COc1ccccc1F)Nc1ccc2nc(SCC(=O)N3CCCC3)sc2c1	13µM	i	nt	nt	i	?
Cc1ccc(OCC(=O)N(c2ccc(C)cc2)S(=O)(=O)c2ccc(Cl)cc2)cc1	?	i	nt	nt	i	?
COc1cc(/C=N/NC(=O)c2cc(-c3ccccc3)nc3ccccc23)ccc1O	?	i	i	i	i	?
Cc1ccc(OCC(=O)N/N=C\c2cccs2)c([N+](=O)[O-])c1	i	i	i	i	nt	i
COc1ccc(C(O)c2nccn2Cc2ccccc2)cc1 (configuration not stated)	i	i	i	i	i	i
O=C1CCCc2ccc3ccccc3c21	i	i	i	i	i	i
Cc1ccc(C2=NC(=O)/C(=C/c3cc(O)c(O)c(Br)c3)S2)cc1	16.4µM	i	i	i	nt	18.4µM

Screens: PubChem, National Center for Advancing Translational Sciences (NCATS)
